PubChem BioAssay (NCATS)
“And” between values parts separate entries of the source, which are not always exact repeats. Equal entries are not always repeated. Inconclusive results are not listed. Where a call stands in place of a potency, no number is given. The source made the active and inactive calls. Unless noted, calls come from the whole dose curve; as a rule, active = well fitted curve in the direction sought with a large enough effect; inconclusive = small, poorly fitted or top-dose-only effect, or another doubt; inactive = no such curve, though single readings can be large; an effect the other way counts as inactive or inconclusive. Peptide text beside a SMILES is read from it.

How the values were obtained:
[1] = S16 Schwann cell PMP22 intronic element firefly luciferase assay (AID 624032); note: nearly all actives have a fitted effect of over 30% in size; note: potency is the fitted concentration of half-maximal effect
How it was run: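 Rat S16 Schwann cells stably carrying a PMP22 intronic element-driven Fluc reporter were seeded overnight, then exposed to compounds for 24 h at 37 °C. Luminescence was normalized to PTC124 (positive control) and DMSO (0% activity).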

[2] = S16 Schwann cell PMP22 intronic element beta-lactamase assay (AID 624044; calls by dose curve; note: nearly all actives have a fitted effect of over 15% in size; note: potency is the fitted concentration of half-maximal effect)
How it was run: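 Rat S16 Schwann cells with beta-Lac driven by a PMP22 intronic element, compound-treated 24 h at 37 °C. LiveBLAzer FRET B/G read: 460 nm normalized to potassium clavulanate vs DMSO; 535 nm FRET as viability; concentration-effect curves classified.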

[3] = target: Tumor necrosis factor (Homo sapiens) (UniProt P01375); test: qHTS assay to identify small molecules that stimulate Tumor Necrosis Factor-alpha (TNF-alpha) secretion (AID 651757; active = well fitted curve in the direction sought with a large enough effect in the signal ratio; the % refers to the signal ratio; note: potency is the fitted concentration of half-maximal effect)
How it was run: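 Secreted TNF-alpha from compound-treated THP-1 cells (17 hrs, 37 C) was quantified with a homogeneous time-resolved fluorescence antibody assay.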

[4] = qHTS assay to identify small molecules that stimulate interleukin-8 (IL-8) secretion (AID 651758; active = well fitted activation curve with a large enough effect in the signal ratio; the % refers to the signal ratio)
How it was run: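 THP-1, 2000 cells/well; cpd 16 h, 37 C; add cryptate + XL665 anti-IL-8 Abs; RT 1-3 h; TR-FRET read.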

[5] = qHTS assay for environmental chemicals that activate the Aryl hydrocarbon Receptor (AhR) signaling pathway (AID 651777); settings: 1A2-DRE human hepatoma cells, luciferase, 24 h; activation: stronger effect = higher value; note: nearly all actives have a fitted effect of over 15% in size; note: potency is the fitted concentration of half-maximal effect
How it was run: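 Reporter gene assay: hepatoma cells with DRE/CYP1A2-luciferase, 24 hr compound incubation at 37 C, 5% CO2, luminescence after One-Glo (30 min, RT).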

[6] = qHTS assay for small molecule activators of the p53 signaling pathway (AID 651743; active = well fitted activation curve with a large enough effect in the signal ratio, not every such curve was filed as active; the % refers to the signal ratio; note: potency is the fitted concentration of half-maximal effect); settings: HCT-116 p53RE-bla, beta-lactamase FRET ratio, 16 h; activation: stronger effect = higher value
How it was run: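 p53RE-bla HCT-116 cells with a stably integrated beta-lactamase reporter under p53 response elements were plated, rested 5 hours at 37 C/5% CO2, then exposed to compounds in DMSO for 16 hours at 37 C. LiveBLAzer B/G FRET substrate was read after 2 hours at room temperature.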

[7] = qHTS assay for small molecule activators of the nuclear factor-kappa B (NF-kB) signaling pathway (AID 651749; active = well fitted activation curve with a large enough effect in the signal ratio; the % refers to the signal ratio); settings: NF-kB-bla ME-180 cells, beta-lactamase FRET ratio, 16 h; stronger effect = higher value
How it was run: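 ME-180 cells stably carrying a beta-lactamase reporter under an NF-kB response element were exposed to compound or DMSO vehicle for 16 hr at 37C, 5% CO2. Pathway activation was read by FRET, since reporter expression disrupts FRET.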

[8] = qHTS assay for small molecule agonists of the antioxidant response element (ARE) signaling pathway (AID 651741; active = well fitted activation curve with a large enough effect in the signal ratio; the % refers to the signal ratio; note: potency is the fitted concentration of half-maximal effect)
How it was run: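 ARE-bla HepG2 cells (beta-lactamase reporter under ARE control) were plated at 2,000 cells/well, preincubated 5 h at 37 C/5% CO2, then treated with DMSO-dissolved compounds for 16 h at 37 C; LiveBLAzer B/G FRET substrate added, fluorescence read after 2 h at room temperature.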

[9] = Cytotoxicity counterscreen for NFkB agonists and antagonists (AID 624476);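 note: cells exposed to compound for 48 hours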
[10] = qHTS Assay for Identification of Small Molecule Antagonists for NFkB Signaling Pathway. (AID 624479; calls by dose curve;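 note: pathway stimulated with TNF alpha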)
[11] = Cell Proliferation Assay against the HBL1 Cell Line (AID 651646); settings: HBL1 DLBCL cells; at 46.1 µM (top of the series) unless noted;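 note: cells exposed to compound for 48 h before reading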
How it was run: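 500 log-phase HBL1 cells per well in phenol red-free RPMI with 5% FBS were treated with compounds for 48 h at 37 °C, 5% CO2. Viability was read by CellTiter-Glo luminescence, normalized to DMSO (100%) and 9.2 uM bortezomib final (0%).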

[12] = Cell Proliferation Assay against the TMD8 Cell Line (Caspase readout at 16 hrs) (AID 651712)
How it was run: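 TMD8 cells (500/well) in phenol-red-free RPMI with glutamine, 5% FBS, were exposed to compounds for 16 h at 37 °C. Caspase 3/7 activation was read by Caspase-Glo luminescence; percent activity normalised to DMSO (0%) and 9.2 uM bortezomib final (100%).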

[13] = Cell Proliferation Assay against the TMD8 Cell Line (Caspase readout at 8 hrs) (AID 651713)
How it was run: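 Percent activity derived from Caspase-Glo signal, DMSO set to 0% and bortezomib (9.2 uM final) to 100%. TMD8 cells were exposed to compound for 8 h in RPMI with 5% FBS.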

[14] = target: Glutaminase kidney isoform, mitochondrial (Homo sapiens) (UniProt O94925); test: qHTS for Inhibitors of Glutaminase (GLS): LOPAC Validation (AID 624146);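 note: glutamate product detected by oxidase and peroxidase coupled Amplex red fluorescence gain; nearly all actives have a fitted effect of over 60% in size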
How it was run: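 Read-out is an Amplex red fluorescence increase coupled through glutamate oxidase and HRP, measured before and after 30 min room-temperature incubation. hKGA is in 45 mM KH2PO4 (pH 8.2) with 0.02% Tween-20; glutamine added as 1mM solution.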

[15] = qHTS of Trypanosoma Brucei Inhibitors: LOPAC Validation (AID 624147)
How it was run: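 Readout: single end-point luminescence (Kinase-Glo Plus, 10 min). Reaction conditions were TbPYK/substrate plus 130 uM ADP, 45 min at RT, pH 7.2 TEA buffer. No-enzyme wells served as controls, and data were normalized before concentration-response fitting.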

[16] = target: Glucagon-like peptide 1 receptor (Homo sapiens) (UniProt P43220); test: qHTS of GLP-1 Receptor Agonists: LOPAC Validation (AID 624148);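 note: higher luminescence signal means agonism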
How it was run: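 HEK293 cells stably co-expressing a cAMP-responsive luciferase reporter and a hypersensitive GLP-1R were plated 12 h at 37 °C and exposed to compounds for 4-6 hr at 37 °C, 5% CO2. Luminescence was read 12 min after adding detection reagent.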

[17] = qHTS of Nrf2 Activators: LOPAC Validation (AID 624149)
How it was run: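 ARE reporter activation measured in AREc32 firefly luciferase cells after 24 hr compound exposure; Steady-Glo luminescence.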

[18] = HTS Assay for Allosteric Antagonists of the Human D2 Dopamine Receptor: Hit Validation in HTRF (AID 624455);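 note: stable D1 dopamine receptor cell line scored for blocking the D1 response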
How it was run: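 Signal from an HTRF read-out in D1-expressing stable cells gave hit activity as inhibition of the D1 response.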

[19] = qHTS assay for small molecule disruptors of the mitochondrial membrane potential - 1 hr assay (AID 651754; calls by dose curve; note: potency is the fitted concentration of half-maximal effect; nearly all actives have a fitted effect of over 35% in size)
How it was run: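 Steps: seed HepG2 cells and let attach overnight; pin-transfer compound or vehicle; incubate 1 hr at 37C; add Mito-MPS dye for 30 min; read two-channel fluorescence for monomer and aggregate forms.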

[20] = qHTS assay for small molecule disruptors of the mitochondrial membrane potential - 5 hr assay (AID 651755; calls by dose curve; note: potency is the fitted concentration of half-maximal effect; nearly all actives have a fitted effect of over 40% in size)
How it was run: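 HepG2 cells, attached overnight at 37C, were exposed to compound or DMSO for 5 hr at 37C, 5% CO2. Mito-MPS dye was then added for 30 min, and fluorescence read at 490/535 nm (monomers) and 540/590 nm (aggregates).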

Tumor necrosis factor (Homo sapiens), sequence (P01375 whole entry, looked up): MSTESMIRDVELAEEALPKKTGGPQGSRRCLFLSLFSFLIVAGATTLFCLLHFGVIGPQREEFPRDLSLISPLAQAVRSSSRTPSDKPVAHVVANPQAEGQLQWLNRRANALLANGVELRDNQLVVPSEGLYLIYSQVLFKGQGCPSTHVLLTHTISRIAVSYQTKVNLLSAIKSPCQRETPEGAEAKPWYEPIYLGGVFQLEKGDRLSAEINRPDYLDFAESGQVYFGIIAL
Glucagon-like peptide 1 receptor (Homo sapiens), sequence (P43220 whole entry, looked up): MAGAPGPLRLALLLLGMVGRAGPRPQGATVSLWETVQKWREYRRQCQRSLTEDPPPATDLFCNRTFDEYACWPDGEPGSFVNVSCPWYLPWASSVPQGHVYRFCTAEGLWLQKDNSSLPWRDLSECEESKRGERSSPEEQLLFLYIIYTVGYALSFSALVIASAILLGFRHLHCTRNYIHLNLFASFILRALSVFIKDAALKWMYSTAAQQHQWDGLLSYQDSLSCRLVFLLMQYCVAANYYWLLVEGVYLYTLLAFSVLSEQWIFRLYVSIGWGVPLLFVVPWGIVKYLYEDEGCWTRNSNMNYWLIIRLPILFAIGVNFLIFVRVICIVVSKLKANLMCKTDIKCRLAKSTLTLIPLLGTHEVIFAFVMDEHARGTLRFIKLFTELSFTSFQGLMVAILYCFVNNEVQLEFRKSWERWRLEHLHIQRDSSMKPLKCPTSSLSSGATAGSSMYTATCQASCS
Glutaminase kidney isoform, mitochondrial (Homo sapiens), sequence (O94925 whole entry, looked up, canonical isoform): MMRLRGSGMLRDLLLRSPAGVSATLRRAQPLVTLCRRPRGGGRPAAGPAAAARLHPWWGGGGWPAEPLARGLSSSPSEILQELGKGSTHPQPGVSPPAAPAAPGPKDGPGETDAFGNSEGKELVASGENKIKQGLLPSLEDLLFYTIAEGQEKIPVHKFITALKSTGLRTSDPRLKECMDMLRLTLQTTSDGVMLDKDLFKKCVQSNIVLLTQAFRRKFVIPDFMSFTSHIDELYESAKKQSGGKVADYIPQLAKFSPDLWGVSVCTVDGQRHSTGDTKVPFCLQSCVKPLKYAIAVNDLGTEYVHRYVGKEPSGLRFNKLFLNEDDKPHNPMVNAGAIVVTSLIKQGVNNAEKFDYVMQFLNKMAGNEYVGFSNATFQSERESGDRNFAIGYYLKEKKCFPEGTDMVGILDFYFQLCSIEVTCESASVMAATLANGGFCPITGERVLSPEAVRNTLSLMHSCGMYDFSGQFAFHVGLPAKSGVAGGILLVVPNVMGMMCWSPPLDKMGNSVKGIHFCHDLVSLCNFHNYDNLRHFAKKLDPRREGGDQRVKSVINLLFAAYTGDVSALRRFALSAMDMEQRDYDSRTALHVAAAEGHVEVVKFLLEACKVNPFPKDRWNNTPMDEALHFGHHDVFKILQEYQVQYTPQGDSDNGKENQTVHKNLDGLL

O=C(O)CCNC(=O)c1ccc(N=Nc2ccc(O)c(C(=O)O)c2)cc1
Potency [1]: inactive

Cc1cc(=O)oc2cc(O)ccc12
Potency [1]: inactive

Cc1cc2c(s1)Nc1ccccc1N=C2N1CCN(C)CC1
Potency [1]: inactive

C[C@H](Cn1cnc2c(N)ncnc21)OCP(=O)(O)O
Potency [1]: inactive
Potency [2]: inactive

CN(C)C(=O)COC(=O)Cc1ccc(OC(=O)c2ccc(N=C(N)N)cc2)cc1
Potency [1]: inactive

O=P(O)(O)C(O)(Cn1ccnc1)P(=O)(O)O
Potency [1]: inactive
Potency [2]: inactive

O=C(NC(Cc1cc(=O)[nH]c2ccccc12)C(=O)O)c1ccc(Cl)cc1 (stereo not given)
Potency [1]: inactive

O=C(O)c1cn(-c2ccc(F)cc2)c2cc(N3CCNCC3)c(F)cc2c1=O
Potency [1]: inactive
Potency [2]: inactive

CCN(CC)CCOc1ccc(Cc2ccccc2)cc1
Potency [1]: inactive

CCOC(=O)c1c(C)n(C)c2ccc(O)cc12
Potency [1]: inactive
Potency [2]: inactive

CCC[C@@H]1C[C@@H](C(=O)N[C@@H]([C@H]2O[C@H](SC)[C@H](O)[C@@H](O)[C@H]2O)[C@@H](C)O)N(C)C1
Potency [1]: inactive
Potency [2]: inactive

CN1C(C(=O)Nc2ccccn2)=C(O)c2sccc2S1(=O)=O
Potency [1]: inactive

N=C(N)c1ccc2cc(OC(=O)c3ccc(N=C(N)N)cc3)ccc2c1
Potency [1]: inactive

CC(C)(S)[C@@H](N)C(=O)O
Potency [1]: inactive
Potency [2]: inactive

O=C(O)c1cccc(-c2noc(-c3ccccc3F)n2)c1
Potency [1]: inactive

Cc1c(C(=O)NN2CCCCC2)nn(-c2ccc(Cl)cc2Cl)c1-c1ccc(Cl)cc1
Potency [1]: 18.1 µM (active)

Cc1ncc([N+](=O)[O-])n1CC(C)O (stereo not given)
Potency [1]: inactive

COC(=O)C1=C(C)NC(C)=C(C(=O)OCCCN2CCC(c3ccccc3)(c3ccccc3)CC2)C1c1cccc([N+](=O)[O-])c1 (stereo not given)
Potency [1]: 10.2 µM (active)

CC[C@]1(O)C[C@H]2CN(CCc3c([nH]c4ccccc34)[C@@](C(=O)OC)(c3cc4c(cc3OC)N(C=O)[C@H]3[C@@](O)(C(=O)OC)[C@H](OC(C)=O)[C@]5(CC)C=CCN6CC[C@]43[C@@H]65)C2)C1
Potency [1]: 0.0907 µM (active)
Potency [2]: 0.282 µM (active)

CC(C)[C@H](N)C(=O)OCCOCn1cnc2c(=O)[nH]c(N)nc21
Potency [1]: inactive

Cc1cc(=O)c2c(O)c3c(O)cc(=O)c4c3c3c(cc(O)c1c23)C(C)(C)C=4O
Potency [1]: inactive

Cn1c(NCCN(CCO)CCCc2ccc([N+](=O)[O-])cc2)cc(=O)n(C)c1=O
Potency [1]: inactive

CCCCCCCCCCCCCCCCCCCCCCO
Potency [1]: inactive
Potency [2]: inactive

CN(C)CCc1c[nH]c2ccc(Cn3cncn3)cc12
Potency [1]: inactive

CN(c1nccc(=O)[nH]1)C1CCN(c2nc3ccccc3n2Cc2ccc(F)cc2)CC1
Potency [1]: inactive
Potency [2]: inactive

C[Se]CCC(N)C(=O)O (stereo not given)
Potency [1]: inactive
Potency [2]: inactive

C[C@]12CCC(=O)C=C1CC[C@@H]1[C@H]2[C@@H](O)C[C@@]2(C)[C@H]1CC[C@]2(O)C(=O)CO
Potency [1]: inactive
Potency [2]: inactive

CC(S)C(=O)NCC(=O)O (stereo not given)
Potency [1]: inactive

N=C(N=C(N)N)N1CCOCC1
Potency [1]: inactive

O=C(CS(=O)Cc1ccco1)NCC=CCOc1cc(CN2CCCCC2)ccn1 (stereo not given)
Potency [1]: inactive

O=C(OC1C[C@H]2CC[C@@H](C1)[N+]21CCCC1)C(O)(c1ccccc1)c1ccccc1 (stereo not given in full)
Potency [1]: inactive
Potency [2]: inactive

CC1=C(C)C(=O)C(C(CCCCCC(=O)O)c2ccccc2)=C(C)C1=O (stereo not given)
Potency [1]: inactive
Potency [2]: inactive

COc1ccc(C2(C#N)CCC(C(=O)O)CC2)cc1OC1CCCC1 (stereo not given)
Potency [1]: inactive

C=CCc1cc(OC)c(O)c(C(=O)NCCO)c1
Potency [1]: inactive

Cc1cc(C2CCCCC2)n(O)c(=O)c1
Potency [1]: 1.55 µM (active)

CCCOc1ccc2nc(NC(=O)OC)[nH]c2c1
Potency [1]: inactive

Nc1cc(C(Cl)=C(Cl)Cl)c(S(N)(=O)=O)cc1S(N)(=O)=O
Potency [1]: inactive

CCC1=C(C)CN(C(=O)NCCc2ccc(S(=O)(=O)NC(=O)NC3CCC(C)CC3)cc2)C1=O (stereo not given)
Potency [1]: 32.2 µM (active)
Potency [2]: inactive

O=C(O)c1cc(=O)c2c(OCC(O)COc3cccc4oc(C(=O)O)cc(=O)c34)cccc2o1
Potency [1]: inactive

CCc1nc(N)nc(N)c1-c1ccc(Cl)cc1
Potency [1]: inactive
Potency [2]: 9.99 µM (active)
Potency [3]: inactive
outcome [4]: inactive
activation [5]: 1.47% (inactive) and 0.312% (inactive)

O=C1CCc2ccc(OCCCCN3CCN(c4cccc(Cl)c4Cl)CC3)cc2N1
Potency [1]: 22.8 µM (active)
Potency [2]: inactive

Cc1cc2cc3c(C)cc(=O)oc3c(C)c2o1
Potency [1]: inactive
Potency [2]: inactive

CCCCC(CC)COC(=O)C(C#N)=C(c1ccccc1)c1ccccc1 (stereo not given)
Potency [2]: inactive
activation [6]: -3.23% (inactive)
activation [7]: 0.0169% (inactive)
Potency [3]: inactive
activation [5]: 0.749% (inactive)

COC(=O)[C@H](Cc1ccccc1)NC(=O)[C@@H](N)CC(=O)O (H-Asp-Phe-OMe)
Potency [1]: inactive
Potency [8]: inactive
activation [6]: 0.335% (inactive) and -1.33% (inactive)
activation [7]: -1.39% (inactive) and -0.748% (inactive)
Potency [3]: inactive
outcome [4]: inactive
activation [5]: -1.45% (inactive) and -0.834% (inactive)

CCCCN(CCCC)CCC(O)c1cc2c(Cl)cc(Cl)cc2c2cc(C(F)(F)F)ccc12 (stereo not given)
Potency [2]: inactive

CC1(C)CCC(C)(C)c2cc(NC(=O)c3ccc(C(=O)O)cc3)ccc21
Potency [1]: 0.114 µM (active)
Potency [2]: inactive

Nc1cccc2c1CN(C1CCC(=O)NC1=O)C2=O (stereo not given)
Potency [1]: inactive
Potency [9]: inactive
Potency [10]: inactive
viability, percent of control [11]: 121% [at 92.2 µM]
Potency [12]: inactive
Potency [13]: inactive

CCCCCCCCOc1ccccc1C(=O)Nc1ccc(C(=O)OCC[N+](C)(CC)CC)cc1
Potency [1]: inactive
Potency [2]: inactive

CC(C)c1ccc2oc3nc(N)c(C(=O)O)cc3c(=O)c2c1
Potency [2]: inactive

Cc1nc2n(c(=O)c1CCN1CCC(c3noc4cc(F)ccc34)CC1)CCCC2
Potency [2]: inactive

O=C(O)c1cccnc1Nc1cccc(C(F)(F)F)c1
Potency [1]: inactive
Potency [14]: inactive
Potency [15]: inactive
outcome [16]: inactive
outcome [17]: inactive
outcome [18]: inactive

N[C@@H](Cc1cc(I)c(Oc2cc(I)c(O)c(I)c2)c(I)c1)C(=O)O
Potency [1]: inactive
Potency [2]: inactive
Potency [8]: 54.5 µM (active)
activation [7]: 8.63% (inactive)
Potency [5]: 44.7 µM (active)

CN(C)c1ccc2nc3ccc(=[N+](C)C)cc-3sc2c1
Potency [1]: inactive
Potency [6]: 20 µM (active)
Potency [19]: 3.76 µM (active)
Potency [20]: 5.31 µM (active)
Potency [3]: 10.6 µM (active)
activation [5]: -2.65% (inactive)

COC1=C(OC)C(=O)C(CCCCCCCCCCO)=C(C)C1=O
Potency [2]: inactive
